Assay outcomes (PubChem)
TIM10 inh: growth inhibitors of isogenic TIM10 control yeast, primary screen, counter-screen for tim10-1 yeast inhibitor project, luminescence, uHTS; S. cerevisiae TIM10 strain growth, BacTiter-Glo luminescence, 24 h; inhibition, % at 10 µM; actives 1.4% (n = 330,000);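 active means inhibition of 40% or more at the single tested concentration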;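 further: wild-type TIM10 isogenic control strain grown at permissive 25 °C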
PfHsp90 yeast 2: growth inhibition of PfHsp90-expressing yeast, primary screen, antimalarial PfHsp90 inhibitor project, S. cerevisiae, BacTiter-Glo luminescence, single point, set 2. BacTiter-Glo ATP, 48 h; yeast lacking PDR1 and PDR3 efflux regulators. inhibition, % at 9.4 µM. actives 0.32% (n = 310,000). AID 504621, 2011;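 active means every replicate shows inhibition above about 80%, whatever the replicate mean, limit read from the data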;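 further: 0% = DMSO neutral controls and 100% = 20 µM radicicol positive controls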
tim23-1 inh: growth inhibitors of tim23-1 mutant yeast, primary screen, luminescence, uHTS. S. cerevisiae tim23-1 growth, BacTiter-Glo luminescence, 24 h. inhibition, % at 20 µM. actives 1.3% (n = 330,000). AID 463212, 2010;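 active means growth inhibition of the mutant yeast at or above 50%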;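 further: temperature-sensitive mutant grown at 25 °C; plate controls were DMSO-treated mutant yeast for no effect and medium wells lacking yeast for full effect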
NALP1 yeast inh: NALP1 inflammasome inhibitors in reconstituted yeast, colorimetric, S. cerevisiae, triplicate retest; AID 2071, 2009; inhibition, % at 10 µM; actives 0.61% (n = 280,000); S. cerevisiae NALP1/ASC/caspase-1 growth, X-gal OD620, 72 h; in the data active means inhibition mostly above about 24%, no sharp cut-off; inactive means mostly below about 32%
NLRP3 yeast inh: NALP3 inflammasome inhibitors in reconstituted yeast, primary screen, luminescence, uHTS; Yeast reconstituted NLRP3/ASC/caspase-1, beta-gal luminescence, 24 h; inhibition, % at 10 µM; actives 0.39% (n = 330,000); AID 2825, 2010;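 active means inhibition of 50% or more; inactive means inhibition below 50%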;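 further: plate controls were induced DMSO wells for no effect and uninduced yeast grown without galactose for full effect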
tim10-1 inh: growth inhibitors of tim10-1 mutant yeast, primary screen, luminescence, uHTS; inhibition, % at 20 µM; AID 463190, 2010; S. cerevisiae tim10-1 ts strain growth, BacTiter-Glo, 24 h; actives 2.2% (n = 330,000);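 active means inhibition of at least 40%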;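 further: mutant grown at 25 °C; 0% = DMSO wells with yeast and 100% = wells holding no yeast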
tim10-1 confirm: growth inhibitors of tim10-1 mutant yeast, confirmation, single concentration, luminescence, S. cerevisiae; shares compounds with tim10-1 inh; S. cerevisiae tim10-1 ts strain growth, BacTiter-Glo, 24 h; inhibition, % at 20 µM; actives 56% (n = 7,400); AID 463213, 2010;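 active means inhibition of yeast growth at or above a set limit in either of two repeat tests at 20 µM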;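 further: tim10-1 mutant grown at permissive 25 °C to find synthetic lethal compounds; 0% = DMSO yeast wells and 100% = medium wells without yeast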
Starred values were filed as active, the others as inactive; x = no result shown. Sampled rows, rich in hits. Any-hit rate of the full collection: about 4.2%.

SMILES	TIM10 inh	PfHsp90 yeast 2	tim23-1 inh	NALP1 yeast inh	NLRP3 yeast inh	tim10-1 inh	tim10-1 confirm
CC(OC(=O)Cc1ccccc1[N+](=O)[O-])C(=O)NC(=O)NC1CCCCC1 (stereo not given)	-13	12	11	x	-5	10	x
COc1ccc(C(C)NC(=S)NC2CCCC2)cc1OC (stereo not given)	7	-15	4	6	-1	9	x
c1ccc(Sc2nc(N3CCCCC3)nc(N3CCCCC3)n2)nc1	23	x	21	x	30	41*	21
COc1ccc(C)cc1Nc1nc(N)c2ccccc2n1	15	-3	0	21	40	-10	x
O=C(OCc1nnc(-c2ccccc2)o1)C1CCN(C(=O)c2ccc(Cl)cc2)CC1	7	17	7	x	25	24	x
Cc1ccc(OCc2occc2C(=O)O)cc1	x	3	x	x	x	x	x
N/C(=N\OC(=O)Cc1ccc(Cl)cc1)c1ccncc1	-1	-6	9	2	-3	12	x
Cc1ccc(/C=c2/sc3nnc(-c4ccccc4Cl)n3c2=O)o1	33	5	42	7	12	45*	38*
c1ccc(Oc2nc(Oc3ccccc3)nc(N3CCOCC3)n2)cc1	6	10	27	9	14	40	x
COc1ccccc1C(CCNCc1ccccc1)c1ccc(OC(C)C)cc1 (stereo not given)	21	0	32	38	13	41*	31*
CCOC(=O)C1CCCN(C2=NC(=O)/C(=C/c3ccc(O)c(OCC)c3)S2)C1 (stereo not given)	28	6	40	3	8	46*	26
Cc1c(Cl)cccc1NC(=S)N1CCOCC1	-1	-10	7	32	11	-4	x
Cc1ccc(S(=O)(=O)N2CCOCC2)cc1NC(=O)CSc1nnc(NC2CC2)s1	5	17	-5	x	20	-17	x
COc1cc2c(cc1OC)C(c1ccccc1)NC(C)(C)C2 (stereo not given)	2	3	7	8	10	13	x
Cn1c(=O)n(C)c2cc([N+](=O)[O-])c(N3CCN(C(=O)c4cccc(Cl)c4)CC3)cc21	26	-1	27	24	13	41*	22
CCc1ccc(C(=O)c2oc3nc(C)cc(C)c3c2N)cc1	27	21	29	15	14	45*	33*
CSc1ccc(OCC(=O)Nc2ccc(N3CCOCC3)c(Cl)c2)cc1	3	5	-5	23	32	-1	x
Brc1ccccc1-c1nnc2sc(-c3ccc4c(c3)OCCO4)nn12	34	x	42	-2	17	49*	24
Cc1ccccc1N1C(=O)CN(Cc2sccc2C)C1=S	25	17	46	30	15	31	x
CN(C)CCC(=O)N1c2ccccc2Sc2ccc(C(F)(F)F)cc21	16	-3	26	22	25	22	x
COc1cccc(CNC(=O)CNS(=O)(=O)c2ccc(Br)s2)c1	-11	-29	1	36	-8	-2	x
O=C(c1cccs1)N1CCN(C(=O)c2cccs2)C1=S	x	21	x	x	x	x	x
CCCCNC(=O)CNC(=S)N(Cc1ccccc1)Cc1cccs1	8	-46	14	-1	-10	47*	28
CCCCNC(=S)Nc1ccccc1Cc1ccccc1	23	x	8	-4	7	41*	24
Cc1cc(OCCN2CCN(S(=O)(=O)c3ccccc3F)CC2)ccc1C(C)C	20	1	26	x	19	43*	26
SMILES	TIM10 inh	PfHsp90 yeast 2	tim23-1 inh	NALP1 yeast inh	NLRP3 yeast inh	tim10-1 inh	tim10-1 confirm
COC(=O)c1cc(=O)n(Cc2ccc(F)cc2)c(=Nc2ccccc2)s1	7	-4	18	x	2	11	x
O=S(=O)(c1cc(Cl)ccc1Br)N1CCCCC1	-2	-4	31	13	-27	43*	32*
O=C(/C=C/c1ccoc1)c1ccccc1O	11	23	6	20	-22	15	x
CCc1nc(N2CCCCC2C(=O)O)c2oc3ccccc3c2n1 (stereo not given)	4	-16	3	9	-6	6	x
Cc1cc(N2CCC(C(=O)NC3CCCCC3)CC2)nc(-c2ccccc2)n1	27	-3	-7	15	32	45*	16
O=C(NC(=S)Nc1ccccc1[N+](=O)[O-])c1ccccc1	14	-5	29	15	29	38	x
CCOC(=O)c1c(NC(=O)C(NCCN(C)C)c2ccccc2)sc2c1CCCC2 (stereo not given)	17	15	3	-13	14	25	x
Cc1onc(-c2ccccc2)c1C(=O)Nc1sc2c(c1C#N)CCC2	28	-13	33	0	18	41*	42*
Cc1ccc(S(=O)(=O)N2CCOCC2)cc1NC(=O)c1ccc(F)cc1F	3	2	1	x	0	2	x
COc1ccccc1-n1c(SCC(=O)c2ccc(O)cc2O)nc2cc([N+](=O)[O-])ccc21	4	-43	39	26	17	41*	29
O=C(NCc1ccc(F)cc1)c1ccc(N2CCc3ccccc32)c([N+](=O)[O-])c1	18	0	39	28	27	42*	26
CCN1CCN(C(=O)c2ccc3c(c2)N(Cc2ccc(C)cc2)CCS3)CC1	3	-19	8	22	14	21	x
CC(=O)Nc1ccc(NC(=O)c2nc(S(=O)(=O)Cc3ccccc3)ncc2Cl)cc1	5	-21	12	9	5	0	x
COc1cccc(CNC(=O)CCC(=O)N2CCOCC2)c1	-10	-49	-6	x	22	1	x
COc1cccc(N2CCN(C(=O)c3cc(-c4ccccc4)nc4c3cnn4C(C)C)CC2)c1	14	-7	16	x	7	9	x
CCn1c(=O)c(C(=O)NCCCc2ccccc2)c(O)c2ccccc21	-15	11	0	-2	15	-36	x
Cc1ccc(C(=O)O/N=C(/c2nonc2N)N(C)C)cc1	25	19	31	5	10	67*	62*
O=C(/C=C/c1cccs1)c1cc(Br)ccc1OC(=O)N1CCOCC1	37	-14	35	48	20	56*	43*
